# PfHsp40 rescue: compounds rescuing yeast from Plasmodium falciparum HSP40 toxicity; AID 504582; 0.68% of 340,000 active; S. cerevisiae expressing PfHsp40, growth rescue, ATP luminescence; growth rescue, % at 12.5 µM; in the data active means growth rescue above about 28%, passing the limit was not always enough; inconclusive means no clear call, values can overlap the other calls;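 further: yeast W303a lacking pdr1 and pdr3 grown in galactose medium; growth measured after three days at 30 °C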
# ugtP null kill: kills S. aureus RN4220 lacking UgtP; 0.54% of 330,000 active; S. aureus RN4220 ugtP deletion, OD600 growth, 16 h; growth inhibition, % (concentration not given with the values); in the data active means growth inhibition above about 68%;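 further: plate controls were untreated wells for no effect and antibiotic for full effect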
# Mtb betalactam: beta-lactam sensitization of Mtb H37Rv | inhibition, % at 25 µM | AID 434955 | M. tuberculosis H37Rv growth with meropenem, percent inhibition | 0.27% of 330,000 active; call rule not given here;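 further: growth measured after seven days incubation then overnight dye step; 0% = bacteria only wells and 100% = bacteria with antibiotic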
# Sa RN4220 lethal: kills Staphylococcus aureus RN4220; S. aureus RN4220 growth, OD600, 16 h; inhibition, % (concentration not given with the values); 0.33% of 330,000 active; in the data active means inhibition above about 85%;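 further: plate controls were untreated cells for no effect and reference antibiotic for full effect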
# Mtb BioA inh: blocks M. tuberculosis BioA enzyme activity; purified M. tuberculosis BioA enzyme, plate reader; inhibition, % at 9.99 µM; 0.096% of 360,000 active; AID 602481; in the data active means inhibition above about 40%; inconclusive means no clear call, values can overlap the other calls
# An asterisk follows results filed as active; ? = inconclusive; . = no result given; ! = a repeat was not active. Sampled rows, rich in hits. Any-hit rate of the full collection: about 0.9%.
SMILES,PfHsp40 rescue,ugtP null kill,Mtb betalactam,Sa RN4220 lethal,Mtb BioA inh
CC(C)C1S/C(=N/N=Cc2ccco2)NC1=O (stereo not given),.,1,.,6,.
Cc1nc2ccc(C(=O)Nc3ccccc3Cl)cc2s1,77*,6,4,5,-1
COC(=O)C1=C(c2cccc3c2S(=O)(=O)c2ccccc2-3)CC2CCC1N2C(=O)N1CCc2cc(OC)c(OC)cc2C1 (stereo not given),.,15,.,0,.
CC(C)[C@H]1C=C(C(=O)O)O[C@@H](OCCCCO)C1,56*,.,-10,.,-1
CCCCNc1c(-c2ccc(SC(C)CC)cc2)nc2cnccn12 (stereo not given),860*,.,100,.,-1
CCCOc1ccc(Cc2c(Cl)nc(SC)nc2N(C)C)cc1,-2,87*,21,-2,.
CCCCCCCCN1[C@@H](CC(=O)OCC)c2ccc(C(F)(F)F)cc2S1(=O)=O,38*,.,-12,.,-2
NC(=O)c1oc2ccccc2c1NC(=O)c1ccc(F)cc1,-1,12,-5,-1,1
COc1ccc(-c2c(-c3ccccc3OC)sc3ccccc23)cc1OC,0,12,50,-1,0
O=C1C2CCCCC2C(=O)N1CCCCN1CCN(c2nsc3ccccc23)CC1 (stereo not given),.,-6,.,3,.
Cc1cc(N2C(=O)C(O)=C(C(=O)c3ccco3)C2c2ccc(Cl)cc2)no1 (stereo not given),0,73,9,87*,-1
CC1CCCC(=CNc2ccc(C(=O)O)cc2)C1=O (stereo not given),.,10,.,5,.
COc1ccc(Cl)cc1NC(=O)COC(=O)C=Cc1c(C)nn(C2CCS(=O)(=O)C2)c1Cl (stereo not given),.,-1,.,5,.
COc1cc(OC)c(OC)cc1/C=N/NC(=O)c1cc(-c2cccn2C)n[nH]1,-1,.,8,.,.
O=C(NOC(=O)c1ccccc1)c1ccccc1,239*,9,29,2,0
Cc1ccc(Cl)cc1NC1=C/C(=N\S(=O)(=O)c2cccs2)c2ccccc2C1=O,-1,46,100,90*!,-2
CC(C)C(=O)NC(=S)Nc1ccc(S(=O)(=O)N2CCCC2)cc1,0,5,3,-3,1
COc1ccc(-c2oc3c4c(cc(OC)c3c(=O)c2CC=C(C)C)OC(C)(C)C=C4)c(OC)c1,.,7,8,-2,.
O=C(OCc1ccccc1)N1CCC2CC1c1c(Cl)cccc12 (stereo not given),32*,9,.,11,2
CC#CCN1c2ccccc2[C@]23CC(C(=O)OC)N=C2NC(C(=O)OC)=C(C(=O)OC)C13 (stereo not given in full),.,2,.,1,.
CCc1ccc(OCC(=O)NNC(=S)NC(=O)C2CCCCC2)c(Br)c1,9,4,1,31,-1
Cc1cc(C)c(C2=CC(=O)CC(c3ccc4c(c3)OCO4)C2)c(C)c1 (stereo not given),.,2,.,0,.
O=C(N/N=C/c1ccc(O)c2ncccc12)c1cccc(Br)c1,105*,.,5,.,.
O=c1c2ccccc2nc(C=Cc2cccc([N+](=O)[O-])c2)n1CCCO,.,-6,.,5,.
CCOC(=O)C1CCN(C(=O)Nc2ccc3nccnc3c2)CC1,-1,-8,-10,-1,1
CC(=O)/C(C#N)=C1\NC(=O)C(Cc2cc(Cl)ccc2Cl)S1 (stereo not given),0,14,6,39,0
CCCCCCCCNC(=O)/C(C#N)=C/c1ccccc1[N+](=O)[O-],355*,91*,6,67,0
Nc1cccc(Nc2ccccc2)c1,0,-12,52,9,.
CCCCNC(=O)c1c(O)c2cccc3c2n(c1=O)CCC3,9,-1,17,-11,1
COc1ccc(C2CC(=O)C=C(c3cccc(Br)c3)C2)cc1OC (stereo not given),.,3,.,7,.

# Screens as filed in PubChem.
